The values that follow come from PubChem BioAssay (NCATS).

Values without a mark were called inactive. Inconclusive results are not listed. Active and inactive are the calls of the source.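 Rule for the calls, unless noted: active = compounds whose dose series gives a full or clear partial fitted curve of increased nuclear translocation; inconclusive = weak partial curve or effect only at the top dose; inactive = no dose-dependent translocation response.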

The nature of assay [1]: NFAT Signaling Pathway (AID 444; active = well fitted curve in either direction with a large enough effect, not every such curve was filed as active;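 note: carbachol stimulus at about its EC50 of 1 µM final; % is set by controls: 0 for no effect and ±100 for the full control effect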). The following applies: Jurkat NFAT-bla M1, carbachol, beta-lactamase ratio, 5 h; at 17.2 µM (top of the series) unless noted. A digest of the protocol:
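Jurkat cells with NFAT-driven β-lactamase reporter and co-expressed M1 receptor, stimulated with carbachol (final 1 uM, ~EC50), compound titration, 5 h at 37 °C. CCF4 loaded 1 h at RT; 460/530 nm ratio gave %activity and AC50.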

In assay [2] the target is Glucocorticoid receptor (Homo sapiens) (UniProt P04150). The experiment in a line: GR-GFP Redistribution (AID 450). Note: potency is the fitted concentration of half-maximal effect.
Sequence of Glucocorticoid receptor (Homo sapiens) (P04150 whole entry, looked up, the tested form may be a part): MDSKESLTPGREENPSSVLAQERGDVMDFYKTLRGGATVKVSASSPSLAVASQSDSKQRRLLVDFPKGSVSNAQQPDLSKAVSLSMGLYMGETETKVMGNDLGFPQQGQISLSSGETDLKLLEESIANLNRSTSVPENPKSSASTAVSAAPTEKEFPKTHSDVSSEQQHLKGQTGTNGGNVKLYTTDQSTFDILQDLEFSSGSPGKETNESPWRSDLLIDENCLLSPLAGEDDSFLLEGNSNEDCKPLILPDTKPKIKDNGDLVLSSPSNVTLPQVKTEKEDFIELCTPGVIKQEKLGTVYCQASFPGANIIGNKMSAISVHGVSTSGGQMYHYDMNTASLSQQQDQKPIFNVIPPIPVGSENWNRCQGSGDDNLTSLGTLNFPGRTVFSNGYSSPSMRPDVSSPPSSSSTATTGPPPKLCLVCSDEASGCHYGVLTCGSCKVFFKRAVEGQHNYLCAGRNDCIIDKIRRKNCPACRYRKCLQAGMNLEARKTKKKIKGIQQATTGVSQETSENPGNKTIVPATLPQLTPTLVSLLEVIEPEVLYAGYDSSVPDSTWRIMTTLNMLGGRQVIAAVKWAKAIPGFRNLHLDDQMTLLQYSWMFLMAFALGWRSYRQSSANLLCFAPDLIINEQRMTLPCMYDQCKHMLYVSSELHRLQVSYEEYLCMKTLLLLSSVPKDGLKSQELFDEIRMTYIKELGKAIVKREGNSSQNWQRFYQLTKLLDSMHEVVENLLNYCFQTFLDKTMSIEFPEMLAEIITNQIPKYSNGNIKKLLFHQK
The nature of assay [3]: qHTS Assay for Identification of Small Molecule Agonists for Hypoxia Response Element Signaling Pathway (AID 914; active = well fitted activation curve with a large enough effect in the signal ratio, with a control signal flat, not every such curve was filed as active; the % refers to the signal ratio; note: potency is the fitted concentration of half-maximal effect). The conditions noted are these: ME-180 HRE-bla reporter, beta-lactamase ratio, CoCl2, 17 h; activation: active compounds read high. A digest of the protocol:
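ME-180 cells carrying an HRE-driven beta-lactamase reporter were treated with compounds in a titration series plus an EC50 level of CoCl2 for 17 h at 37 degrees Celsius; CCF4 readout as the 460nm/530nm ratio gave AC50 values.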
(qHTS replaces the single test concentration by a dilution series.)

Assay [4] can be described thus: Stat Signaling Pathway (AID 446; active = well fitted curve in either direction with a large enough effect, not every such curve was filed as active;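 note: ME-180 cervical cancer cells given 40 pM IL-6 alongside compound; SIE-controlled beta-lactamase reporter measured as 460/530 nm FRET emission ratio; % is set by controls: 0 for no effect and ±100 for the full control effect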). The following applies: ME-180 SIE beta-lactamase reporter, IL-6 stimulated, 5 h; at 17.2 µM (top of the series) unless noted. A digest of the protocol:
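ME-180 cells carrying a SIE-driven beta-lactamase reporter are stimulated with 40 pM IL-6 for 5 h at 37C in the presence of compound. The 460/530 nm FRET substrate ratio is read after 2.5 h at RT. Data are normalised to 300 pM IL-6 and to 125 nM JAK inhibitor controls.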

The target in assay [5] is Mitogen-activated protein kinase 10 (Mus musculus) (UniProt Q61831). The assay can be described thus: JNK3 AlphaScreen Assay (AID 530; active = well fitted curve in either direction with a large enough effect, not every such curve was filed as active;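 note: kinase came from lysate of stimulated human HepG2 cells; signal reports phosphorylation of biotinylated GST-cJun 1-79 at Ser73 with 10 µM ATP; % is set by controls: 0 for no effect and ±100 for the full control effect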). The essentials:
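Pre-activated (IL-1β/TNFα) JNK3 in HepG2 lysates phosphorylates biotin-GST-cJun(1-79), 10 uM ATP; anti-phospho-cJun(Ser73) AlphaScreen read at room temperature, pH 7.6 Tris buffer. Compounds pre-incubated 15 min as titrations.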
Background: Bead proximity is the source of the signal in Alpha formats.

Assay [6] is described as follows: qHTS Assay for Identification of Small Molecule Antagonists for Thrombopoietin (TPO) Signaling Pathway (AID 918; active = well fitted curve in the direction sought with a large enough effect; an effect the other way counts as inactive or inconclusive; note: potency is the fitted concentration of half-maximal effect; nearly all actives have a fitted effect of over 60% in size). The following applies: TPO-dependent cell signaling reporter, antagonist mode. A digest of the protocol: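 Ba/F3 (murine, hTPO-R, GPIIb-luc reporter); overnight IL-3 withdrawal; cpd + TPO 26 pM final (EC50); 24 h 37 C/5% CO2; Steadylite luminescence after 10 min RT.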

For assay [7], the target named is Guanine nucleotide-binding protein G(i) subunit alpha-1 (Homo sapiens) (UniProt P63096). The experiment in a line: qHTS Assay for Inhibitors of RGS12 GoLoco Motif Activity (Green Fluorophore) (AID 879; active = well fitted curve in the direction sought with a large enough effect; an effect the other way counts as inactive or inconclusive;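 note: 0% = labeled peptide with Gαi1 and full inhibition = labeled peptide alone without protein; negative values mean loss of peptide binding seen as reduced polarization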). The essentials: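 Fluorescence polarization assay: 50 nM Gαi1 with 10 nM FITC-labeled RGS12 GoLoco peptide in 10 mM Tris pH 7.5, 150 mM NaCl, 0.1 mM GDP, 0.05% NP40, 10 min at room temperature with compound.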
Sequence of Guanine nucleotide-binding protein G(i) subunit alpha-1 (Homo sapiens) (P63096 whole entry, looked up): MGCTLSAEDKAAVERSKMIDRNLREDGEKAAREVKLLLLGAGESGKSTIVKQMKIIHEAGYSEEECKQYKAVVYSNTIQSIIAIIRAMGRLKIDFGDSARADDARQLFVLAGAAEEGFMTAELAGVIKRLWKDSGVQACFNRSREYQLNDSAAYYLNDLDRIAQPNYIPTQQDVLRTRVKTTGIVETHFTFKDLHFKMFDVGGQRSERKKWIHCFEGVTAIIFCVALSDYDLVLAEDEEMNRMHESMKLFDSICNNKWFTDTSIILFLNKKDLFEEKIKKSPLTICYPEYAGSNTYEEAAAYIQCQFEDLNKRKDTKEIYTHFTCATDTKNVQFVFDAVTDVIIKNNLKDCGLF

Assay [8] deals with Muscarinic acetylcholine receptor M1 (Rattus norvegicus) (UniProt P08482). The experiment in a line: qHTS Assay for Antagonists of Acetylcholine Muscarinic M1 Receptor: Kinetic Measurement of Intracellular Calcium Response (AID 943; active = well fitted curve in the direction sought with a large enough effect; an effect the other way counts as inactive or inconclusive; note: nearly all actives have a fitted effect of over 75% in size; note: potency is the fitted concentration of half-maximal effect;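 for activity change, negative = inhibition: Fluo-4 calcium signal as peak divided by basal fluorescence over 4 min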). The essentials: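 Rat M1-CHO cells, 2000/well, overnight → Fluo-4 no-wash dye with probenecid, 1 h 37C → compound 10 min, room temp → basal read 6 s → carbachol EC80 (100 nM) → 4 min kinetic read; peak/basal.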
Sequence of Muscarinic acetylcholine receptor M1 (Rattus norvegicus) (P08482 whole entry, looked up): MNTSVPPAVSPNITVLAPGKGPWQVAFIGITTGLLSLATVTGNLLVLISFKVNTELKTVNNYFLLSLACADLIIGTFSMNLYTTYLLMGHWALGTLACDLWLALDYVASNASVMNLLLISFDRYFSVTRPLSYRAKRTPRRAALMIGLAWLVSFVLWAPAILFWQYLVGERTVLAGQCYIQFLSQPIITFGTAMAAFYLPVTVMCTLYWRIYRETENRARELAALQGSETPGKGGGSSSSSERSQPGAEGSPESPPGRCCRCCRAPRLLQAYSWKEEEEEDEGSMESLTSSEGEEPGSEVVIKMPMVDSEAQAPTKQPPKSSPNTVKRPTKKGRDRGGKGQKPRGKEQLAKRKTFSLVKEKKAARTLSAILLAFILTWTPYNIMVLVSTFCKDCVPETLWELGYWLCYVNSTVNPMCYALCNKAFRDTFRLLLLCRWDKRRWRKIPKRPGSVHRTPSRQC

Assay [9] can be described thus: qHTS Assay for Identification of Small Molecule Antagonists for NFkB Signaling Pathway (AID 895; active = well fitted inhibition curve with a large enough effect in the signal ratio, with a control signal flat, not every such curve was filed as active; the % refers to the signal ratio; note: potency is the fitted concentration of half-maximal effect). The essentials: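 ME-180 NFkB-bla cells (beta-lactamase under NFkB response element), plated overnight, treated with compound then 10 pM TNF alpha (about EC50) for 5 hrs at 37 C. LiveBLAzer FRET read at 460/530 nm emission, 405 nm excitation.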
Assay [10] addresses Glucocorticoid receptor (Homo sapiens) (UniProt P04150). The experiment in a line: GR-EFC Redistribution (AID 451; calls by dose curve; note: potency is the fitted concentration of half-maximal effect). The following applies: CHO-K1 GR-EFC translocation, beta-gal luminescence, 2 h. The essentials:
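CHO-K1 cells expressing nuclear EA and GR-ED fragments of b-gal; compounds titrated up to 46 uM final, 2 h at 37 C. GR nuclear translocation read as complemented b-gal luminescence after 1 h RT detection.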

Assay [11] concerns the target 3',5'-cyclic-AMP phosphodiesterase 4B (Homo sapiens) (UniProt Q07343). The experiment in a line: qHTS Assay for Inhibitors of PDE-IV (AID 607; active = well fitted activation curve with a large enough effect in the main read-out, with a control signal flat, not every such curve was filed as active; note: % of control where 0% means no effect). A digest of the protocol:
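HEK293 ACTOne cells with CNG channel (1000/well), endogenous PDE4; membrane potential dye, compounds up to 22.9 uM final. Fluorescence Ex 535/Em 590; RO 20-1724 (100 uM final) as reference.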

The target of assay [12] is Cytochrome P450 2D6 (Homo sapiens) (UniProt P10635). The assay can be described thus: qHTS Assay for Inhibitors and Substrates of Cytochrome P450 2D6 (AID 891; active = well fitted curve in the direction sought with a large enough effect; an effect the other way counts as inactive or inconclusive; note: nearly all actives have a fitted effect of over 60% in size; note: potency is the fitted concentration of half-maximal effect;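 for activity change, negative = inhibition: luciferin methyl ether substrate demethylated by CYP2D6 with NADPH regeneration; % is set by controls: 0 for no effect and ±100 for the full control effect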). The essentials: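 Human CYP2D6 (5 nM) with 30 uM Luciferin-ME EGE (at Km) in 100 mM KPO4, compound preincubated 10 min, then NADPH regeneration system for 60 min at room temperature. Luciferin read by luminescence; normalized to 1.43 uM quinidine.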
Sequence of Cytochrome P450 2D6 (Homo sapiens) (P10635 whole entry, looked up): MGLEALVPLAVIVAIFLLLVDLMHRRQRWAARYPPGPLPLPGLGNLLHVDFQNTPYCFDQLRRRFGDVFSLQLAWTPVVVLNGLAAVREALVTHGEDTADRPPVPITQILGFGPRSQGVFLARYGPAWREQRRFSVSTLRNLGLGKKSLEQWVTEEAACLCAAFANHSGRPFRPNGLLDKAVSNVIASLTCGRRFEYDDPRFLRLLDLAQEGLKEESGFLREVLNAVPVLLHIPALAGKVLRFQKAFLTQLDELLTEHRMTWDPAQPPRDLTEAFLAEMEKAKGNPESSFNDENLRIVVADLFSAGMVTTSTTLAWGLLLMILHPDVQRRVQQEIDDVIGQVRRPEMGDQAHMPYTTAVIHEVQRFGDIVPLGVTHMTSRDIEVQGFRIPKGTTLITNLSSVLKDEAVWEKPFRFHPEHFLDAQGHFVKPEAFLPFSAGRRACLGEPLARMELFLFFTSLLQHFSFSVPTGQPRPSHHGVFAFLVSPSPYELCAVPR

Assay [13] concerns the target Ubiquitin carboxyl-terminal hydrolase 1 (Homo sapiens) (UniProt O94782). The experiment in a line: Inhibitors of USP1/UAF1: Pilot qHTS (AID 504865; active = well fitted curve in the direction sought with a large enough effect; an effect the other way counts as inactive or inconclusive; note: potency is the fitted concentration of half-maximal effect; nearly all actives have a fitted effect of over 35% in size). The essentials: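 In 50mM HEPES pH 7.8 containing 0.5mM EDTA, 1mM TCEP, 0.1 mg/ml BSA and 0.01% Tween-20, 1nM USP1/UAF1 is exposed to compound for 15 min, then Ub-Rho (150nM final) is added and fluorescence is read over time.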

The target of assay [14] is Cytochrome P450 2C9 (Homo sapiens) (UniProt P11712). The assay can be described thus: qHTS Assay for Inhibitors and Substrates of Cytochrome P450 2C9 (AID 883; active = well fitted curve in the direction sought with a large enough effect; an effect the other way counts as inactive or inconclusive; note: potency is the fitted concentration of half-maximal effect; nearly all actives have a fitted effect of over 60% in size). A digest of the protocol:
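10nM CYP2C9 + 100uM Luciferin-H (=KM), 25mM KPO4; cpd 10 min 37C; NADPH regen, 60 min 37C; stop/detect with P450 Glo-Buffer 20 min; luminescence. Norm. to 57uM sulphaphenazole as full inhibition.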

Assay [15] deals with Cytochrome P450 2C19 (Homo sapiens) (UniProt P33261). The assay can be described thus: qHTS Assay for Inhibitors and Substrates of Cytochrome P450 2C19 (AID 899; active = well fitted curve in the direction sought with a large enough effect; an effect the other way counts as inactive or inconclusive; note: potency is the fitted concentration of half-maximal effect; nearly all actives have a fitted effect of over 60% in size). A digest of the protocol: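 Luminescent read-out of luciferin formed from Luciferin-H EGE (10uM, equal to KM). Enzyme 5nM in 50mM KPO4; compound added, 10 min at 37C, then NADPH regenerating system for 60 min at 37C. Full inhibition defined by 57uM ketoconazole.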
Sequence of Cytochrome P450 2C19 (Homo sapiens) (P33261 whole entry, looked up): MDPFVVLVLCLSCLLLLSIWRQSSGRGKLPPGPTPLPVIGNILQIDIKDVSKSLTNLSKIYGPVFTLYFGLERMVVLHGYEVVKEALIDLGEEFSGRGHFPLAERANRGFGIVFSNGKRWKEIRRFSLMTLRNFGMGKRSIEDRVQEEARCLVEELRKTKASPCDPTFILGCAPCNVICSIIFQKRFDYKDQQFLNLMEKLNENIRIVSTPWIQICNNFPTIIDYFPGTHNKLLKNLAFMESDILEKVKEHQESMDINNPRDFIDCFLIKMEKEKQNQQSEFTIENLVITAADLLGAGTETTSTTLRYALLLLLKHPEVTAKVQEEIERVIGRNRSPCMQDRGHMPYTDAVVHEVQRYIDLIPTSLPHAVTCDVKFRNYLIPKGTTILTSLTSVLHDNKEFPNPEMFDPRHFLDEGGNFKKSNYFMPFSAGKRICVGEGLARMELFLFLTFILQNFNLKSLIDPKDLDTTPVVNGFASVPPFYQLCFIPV

Assay [16] deals with DNA dC->dU-editing enzyme APOBEC-3G (Homo sapiens) (UniProt Q9HC16). The experiment in a line: qHTS for inhibitors of Vif-A3G interactions: Validation (AID 588379; active = well fitted curve in the direction sought with a large enough effect; an effect the other way counts as inactive or inconclusive; note: 0% is about no effect). The essentials: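 HeLa cells stably expressing Vif and A3G-eYFP, 700 cells/well, incubated overnight at 37 deg C, then exposed to compound overnight at 37 deg C. Inhibition of Vif-mediated degradation read as increased yellow fluorescence (Ex 488/Em 500-530) by laser-scanning cytometry.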
Sequence of DNA dC->dU-editing enzyme APOBEC-3G (Homo sapiens) (Q9HC16 whole entry, looked up): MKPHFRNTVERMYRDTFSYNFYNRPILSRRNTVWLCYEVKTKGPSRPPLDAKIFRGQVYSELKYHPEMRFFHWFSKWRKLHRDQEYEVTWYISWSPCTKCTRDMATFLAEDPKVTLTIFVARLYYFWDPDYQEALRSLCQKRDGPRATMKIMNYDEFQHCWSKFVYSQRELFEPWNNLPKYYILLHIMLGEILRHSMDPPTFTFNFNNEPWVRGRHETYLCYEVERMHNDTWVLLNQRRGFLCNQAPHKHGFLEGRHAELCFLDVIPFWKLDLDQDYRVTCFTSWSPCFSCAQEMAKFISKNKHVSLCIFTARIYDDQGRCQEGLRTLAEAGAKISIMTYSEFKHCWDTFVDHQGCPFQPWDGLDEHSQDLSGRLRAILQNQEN

Assay [17] has as its target Luciferin 4-monooxygenase (Photinus pyralis) (UniProt P08659). The assay can be described thus: Biochemical firefly luciferase enzyme assay for NPC (AID 624030; active = well fitted curve in the direction sought with a large enough effect; an effect the other way counts as inactive or inconclusive;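 note: purified P. pyralis luciferase at 10 nM with luciferin and ATP substrate; 0% = DMSO and -100% = full luciferase inhibition by PTC124 control; nearly all actives have a fitted effect of over 70% in size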). A digest of the protocol:
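Purified P. pyralis luciferase at 10 nM in 50 mM Tris Acetate (final), luminescence read within 5 minutes of enzyme addition to compounds. Activity normalised to PTC124 versus DMSO; concentration-response curves classed by r2, magnitude and activity.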

Sequence of 3',5'-cyclic-AMP phosphodiesterase 4B (Homo sapiens) (Q07343 whole entry, looked up): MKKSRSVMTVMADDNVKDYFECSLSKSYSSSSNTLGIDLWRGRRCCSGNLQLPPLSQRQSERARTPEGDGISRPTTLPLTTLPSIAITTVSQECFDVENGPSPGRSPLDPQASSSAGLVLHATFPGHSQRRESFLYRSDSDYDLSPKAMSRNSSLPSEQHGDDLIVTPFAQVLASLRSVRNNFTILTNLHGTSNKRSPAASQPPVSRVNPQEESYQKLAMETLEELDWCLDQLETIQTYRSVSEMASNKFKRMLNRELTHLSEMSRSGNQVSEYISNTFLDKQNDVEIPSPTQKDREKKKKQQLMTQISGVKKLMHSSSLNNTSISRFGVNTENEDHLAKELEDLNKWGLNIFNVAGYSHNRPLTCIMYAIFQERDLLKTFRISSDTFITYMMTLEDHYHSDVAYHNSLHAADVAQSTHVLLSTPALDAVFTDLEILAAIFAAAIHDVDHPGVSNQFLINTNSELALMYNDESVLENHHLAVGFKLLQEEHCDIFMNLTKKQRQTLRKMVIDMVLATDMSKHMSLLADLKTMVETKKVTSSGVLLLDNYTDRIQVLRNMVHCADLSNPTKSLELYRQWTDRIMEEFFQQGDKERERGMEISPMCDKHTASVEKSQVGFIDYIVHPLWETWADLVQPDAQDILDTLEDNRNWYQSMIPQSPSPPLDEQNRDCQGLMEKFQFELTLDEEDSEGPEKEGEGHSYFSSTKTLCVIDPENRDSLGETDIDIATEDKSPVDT
Sequence of Luciferin 4-monooxygenase (Photinus pyralis) (P08659 whole entry, looked up): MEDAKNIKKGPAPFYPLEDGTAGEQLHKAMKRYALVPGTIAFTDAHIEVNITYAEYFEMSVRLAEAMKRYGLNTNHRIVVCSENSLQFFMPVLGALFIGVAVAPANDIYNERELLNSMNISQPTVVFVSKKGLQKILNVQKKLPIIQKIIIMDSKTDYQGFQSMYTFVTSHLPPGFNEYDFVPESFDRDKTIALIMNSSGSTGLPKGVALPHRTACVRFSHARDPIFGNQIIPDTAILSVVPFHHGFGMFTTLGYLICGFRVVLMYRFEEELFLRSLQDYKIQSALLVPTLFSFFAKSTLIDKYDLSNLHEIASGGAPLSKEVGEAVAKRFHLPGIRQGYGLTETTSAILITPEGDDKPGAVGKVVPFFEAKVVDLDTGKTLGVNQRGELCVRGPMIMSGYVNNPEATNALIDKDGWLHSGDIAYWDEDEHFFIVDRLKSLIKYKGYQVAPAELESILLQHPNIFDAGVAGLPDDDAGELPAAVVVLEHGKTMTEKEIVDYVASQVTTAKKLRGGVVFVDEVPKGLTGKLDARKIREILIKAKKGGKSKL
Sequence of Cytochrome P450 2C9 (Homo sapiens) (P11712 whole entry, looked up): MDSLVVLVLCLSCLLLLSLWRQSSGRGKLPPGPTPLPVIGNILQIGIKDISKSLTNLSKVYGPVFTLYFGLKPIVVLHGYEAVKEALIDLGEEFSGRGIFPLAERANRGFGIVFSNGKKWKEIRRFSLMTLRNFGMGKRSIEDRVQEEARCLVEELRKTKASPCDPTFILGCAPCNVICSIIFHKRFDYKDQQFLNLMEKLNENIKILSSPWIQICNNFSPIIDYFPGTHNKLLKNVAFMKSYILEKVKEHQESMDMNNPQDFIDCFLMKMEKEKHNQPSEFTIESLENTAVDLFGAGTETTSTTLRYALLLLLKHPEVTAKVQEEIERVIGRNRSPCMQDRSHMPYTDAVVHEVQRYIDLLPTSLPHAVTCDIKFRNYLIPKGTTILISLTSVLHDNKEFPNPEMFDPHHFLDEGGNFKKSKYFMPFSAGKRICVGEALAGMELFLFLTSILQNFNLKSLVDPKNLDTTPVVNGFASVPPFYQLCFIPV

Take `C=CCn1c(N)c(C(=O)Nc2ccccc2)c2nc3ccccc3nc21`: the activity change, negative = inhibition in assay [1] is -5.29%. The Potency in assay [2] is > 20.6 µM; in assay [3] it was 5.01 µM (active).
Turning to `COc1cccc(-c2nc(NC(C)(C)C)c3ccccc3n2)c1O`, the activity, negative = inhibition in [4] is -74.9% (active). The Potency in assay [2] is > 20.6 µM.
For the molecule `CSc1ccc2c(c1)N(CC[C@H]1CCCCN1C)c1ccccc1S2`, the Potency entry in assay [5] is “inactive”. Moreover, the Potency in [6] was 12.6 µM (active).
As to `COC(=O)C1=C(C)NC(C)=C(C(=O)OCCN(C)Cc2ccccc2)[C@@H]1c1cccc([N+](=O)[O-])c1`, the molecule was classed as inactive in [7]. For the same molecule, the Potency in assay [8] is 3.16 µM (active).
For the molecule `N#C[C@@H](Cc1ccc(O)c(O)c1)C(=O)N1CCc2ccccc21`, the molecule was called inactive in assay [7]. Moreover, the Potency in [9] was 10 µM (active). For the same molecule, the Potency result in assay [8] was “inactive”.
For `N#CC1=C(SCC(=O)c2ccccc2)NC2=C(C(=O)CCC2)C1c1ccco1` (configuration not stated), the Potency in assay [3] is 10 µM (active).
Turning to `Cc1c(C)c2c(c(C)c1O)CC[C@@](C)(CN1CCN(c3cc(N4CCCC4)nc(N4CCCC4)n3)CC1)O2`, the Potency in assay [6] was 10 µM (active).
As to `CN1CCc2c(sc3ncn4nc(-c5ccccc5O)nc4c23)C1`, in assay [2], the Potency is > 20.6 µM.
Consider `CC1=CC(=O)C2=C(C)CC[C@@H]3[C@H](OC(=O)[C@H]3C)[C@H]12`, for which the Potency in [2] and in [10] was > 46 µM each time. For the same molecule, the Potency entry in [5] and in [11] was “inactive” throughout.
As to `CCCC[C@H](CC)CN=C(N)NC(N)=NCCCCCCN=C(N)NC(N)=NC[C@@H](CC)CCCC`, the Potency is > 20.6 µM in [2], > 20.6 µM in assay [10], 3.16 µM (active) in [12] and 28.2 µM (active) in [13]. Besides, the Potency entry in assay [5] and in [11] was “inactive” throughout.
With `C[C@@H]1C(=O)O[C@H]2[C@@H](O)[C@@]34[C@H]5C[C@H](C(C)(C)C)[C@@]36[C@H](OC(=O)[C@@H]6O)O[C@@]4(C(=O)O5)[C@@]12O`, the Potency in assay [2] and in assay [10] was > 46 µM each time. For the same molecule, the Potency result in assay [5] and in assay [11] was “inactive” in each case.
As for `COc1ccc2c(c1)[C@]1(C)CCC[C@](C)(CO)[C@@H]1CC2`, the Potency in [2] was > 46 µM; in assay [10], > 46 µM; in assay [14] it was 7.94 µM (active); in assay [15], 3.16 µM (active). Also, the Potency entry in [5] and in assay [12] was “inactive” each time.
As to `Cn1c(N2CCN(c3ccccn3)CC2)nc2c1c(=O)n(Cc1ccc(Cl)cc1)c(=O)n2C`, the Potency in assay [2] was > 20.6 µM.
`CC(C)OC(=O)c1cc2c(OC[C@@H](O)CNC(C)(C)C)cccc2[nH]1`: the Potency in assay [2] and in [10] was > 46 µM in each case. Moreover, the Potency entry in assay [5] and in assay [17] was “inactive” in each case. For the same molecule, in [16], the result was inactive.
Turning to `O=C(O)CCCC[C@@H]1SC[C@H]2NC(=O)N[C@H]12`, the Potency in [2] and in assay [10] was > 46 µM throughout.
On to `O=c1c(-c2ccc3c(c2)OCCO3)c(C(F)(F)F)oc2cc(O)cc(O)c12`, for which the Potency in assay [2] was > 20.6 µM.
With `COc1ccc(CNc2oc(COc3ccccc3Cl)nc2C#N)cc1`, the Potency in [2] was > 20.6 µM.
The same measure, in the same setting: next, `N#CC(C(=O)NC1CC1)c1nc2ccccc2nc1N1CCN(C/C=C/c2ccccc2)CC1` (configuration not stated): > 20.6 µM; `Cc1csc(NC(=O)CSc2nsc(SCC(=O)Nc3nc(C)cs3)c2C#N)n1`: > 20.6 µM.
